Screening results (PubChem)
A selection: hits, their analogues and other compounds. The true share with any hit is near 11%.
hNpr1 antagonist = blocks ANP-stimulated signaling of human Npr1 receptor; P16066; Potency, µM (highest dose often 46.3 µM), actives largely listed as inhibitors; AID 1347048; HEK293 hNpr1 GloSensor cGMP, ANP-stimulated luminescence; hit rate 1.6% among 76,000; calls by dose curve; also: nearly all actives have a fitted effect of over 60% in size
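HEK293 cells stably expressing human Npr1 and cGMP GloSensor pGS-40F, loaded 2 h with 2% GloSensor reagent, given compound 30 min at room temperature. Luminescence read before and 20 min after 0.1 nM hNppA.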
HEK cytotox = HEK 293 cell cytotoxicity | HEK 293 viability, ATP luminescence (CellTiter-Glo), 48-72 h | Potency, µM (series often up to 115 µM), usual class: inhibitors | hit rate 6.6% among 94,000 | AID 1345083; also: nearly all actives have a fitted effect of over 60% in size
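250 HEK 293 cells/well; compound by pintool; incubated 48 or 72 hr at 37 degree Celsius; CellTiter-Glo added, 10 min RT, luminescence imaged.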
FLuc inh-1 = inhibitors of firefly (Photinus pyralis) luciferase. P08659. purified P. pyralis luciferase, luminescence, biochemical. Potency, µM (titrated, usually from 115 µM), usual class: inhibitors. hit rate 2.5% among 76,000. AID 1347043; also: nearly all actives have a fitted effect of over 65% in size
Target sequence (P08659 whole entry, looked up): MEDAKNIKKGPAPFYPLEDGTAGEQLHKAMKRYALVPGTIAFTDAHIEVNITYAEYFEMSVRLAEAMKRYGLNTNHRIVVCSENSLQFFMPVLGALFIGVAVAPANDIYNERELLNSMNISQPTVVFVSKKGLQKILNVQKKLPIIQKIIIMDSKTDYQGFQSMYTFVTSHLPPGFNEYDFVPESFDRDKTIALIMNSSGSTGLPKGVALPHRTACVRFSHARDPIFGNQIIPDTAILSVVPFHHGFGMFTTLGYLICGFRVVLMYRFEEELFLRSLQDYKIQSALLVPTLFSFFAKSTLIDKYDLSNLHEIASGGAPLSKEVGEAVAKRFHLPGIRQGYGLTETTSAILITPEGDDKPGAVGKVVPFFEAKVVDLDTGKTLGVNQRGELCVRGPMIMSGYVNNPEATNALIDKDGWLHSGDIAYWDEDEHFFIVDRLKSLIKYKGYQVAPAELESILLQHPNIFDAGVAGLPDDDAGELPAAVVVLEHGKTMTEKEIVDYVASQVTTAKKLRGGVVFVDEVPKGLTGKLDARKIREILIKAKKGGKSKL
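Cell-free enzyme assay, 10nM P. pyralis luciferase, luciferin and ATP each at 10uM. Inhibition profiled over a 6-point titration, read as luminescence.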
3T3 cytotox = kills NIH 3T3 cells | NIH 3T3 viability, CellTiter-Glo ATP luminescence, 48-72 h | Potency, µM (top dose mostly 96.7 µM), most hits filed as inhibitors | hit rate 4.3% among 94,000 | AID 1345082; also: nearly all actives have a fitted effect of over 55% in size
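NIH 3T3 cells at 400 cells/well received 23 nL of compound by pintool and were incubated 48 or 72 h at 37 °C. Viability was read as ATP-coupled CellTiter-Glo luminescence.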
FLuc SDR -ATP = stabilizes firefly luciferase without ATP; Purified FLuc-C-HiBiT, Nano-Glo HiBiT luminescence, no ATP; hit rate 7.8% among 1,300; AID 1963318; shares compounds with FLuc inh-1; Potency, µM (series often up to 32.7 µM), actives largely listed as activators; also: nearly all actives have a fitted effect of over 55% in size
FLuc SDR ATP = stabilizes firefly luciferase with ATP present | purified FLuc-C-HiBiT + ATP, HiBiT complementation luminescence | shares compounds with FLuc inh-1 | hit rate 8.7% among 1,300 | Potency, µM (titrated, usually from 32.7 µM), actives largely listed as activators;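 also: signal reports ligand binding via conformational change of the enzyme rather than luciferase catalysis; nearly all actives have a fitted effect of over 55% in size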
FLuc inh-2 = blocks firefly luciferase enzymatic activity | shares compounds with FLuc inh-1 | purified FLuc-C-HiBiT enzyme, luciferin luminescence | Potency, µM (highest dose often 32.7 µM), usual class: inhibitors | hit rate 42% among 1,300 | AID 1963320; also: nearly all actives have a fitted effect of over 70% in size
Each line names hits and unclear results; the compound was inactive in the other large screens (follow-up assays come after a bar, where shown). Unless noted, calls follow the shape of the dose curve; as a rule, active = well fitted curve in the direction sought with a large enough effect; inconclusive = small, poorly fitted or top-dose-only effect, or another doubt; inactive = no such curve, though single readings can be large; an effect the other way counts as inactive or inconclusive.

O=C1CO[C@H]2CN(Cc3ncc[nH]3)C[C@H]2N1Cc1ccccc1	none
CC(C)N1C[C@H](O)C[C@H]1c1nnc2n1CCN(C(=O)CC1CCCCC1)C2	none
O=C(Nc1cccc(-c2ccc(N3CCOCC3)nn2)c1)Nc1cccc(C(F)(F)F)c1	hNpr1 antagonist 11µM, HEK cytotox 28µM, FLuc inh-1 1.8µM, 3T3 cytotox inconclusive | FLuc SDR -ATP inconclusive | FLuc SDR ATP inactive | FLuc inh-2 5µM
Cc1ccc(-n2nc(C)c([C@@H]3C=C[C@@H](NC(=O)Nc4ccc(Cl)cc4)C3)c2C)cc1Cl	hNpr1 antagonist inconclusive, HEK cytotox 16µM, FLuc inh-1 10µM, 3T3 cytotox 28µM | FLuc SDR -ATP inactive | FLuc SDR ATP inactive | FLuc inh-2 inconclusive
CC(=O)N1CCN(C(=O)C[C@@H]2C[C@@H](C(C)C)[C@H](CNC(=O)c3cncnc3)C=C2C)CC1	none
COc1ccc(-c2noc(N3CCc4ccccc43)n2)cc1	hNpr1 antagonist inconclusive, FLuc inh-1 1.6µM | FLuc SDR -ATP inactive | FLuc SDR ATP inconclusive | FLuc inh-2 3.1µM
COc1ccc(C2(C(=O)N[C@@H]3CN(c4ncccn4)C[C@H]3CN(C)C)CC2)cc1	none
COc1ccc(NC(=O)Nc2cccc(-c3ccc(N4CCOCC4)nn3)c2)cc1Cl	hNpr1 antagonist 13µM, HEK cytotox 22µM, FLuc inh-1 0.63µM, 3T3 cytotox inconclusive | FLuc SDR -ATP inconclusive | FLuc SDR ATP inconclusive | FLuc inh-2 1.2µM
O=C(Nc1ccc2c(N3CCCC3)ncnc2c1)c1ccc(Cl)cc1	3T3 cytotox inconclusive
Cc1cccc(NC(=O)N2CCc3c(C(=O)N4CCN(C)CC4)cccc32)c1	HEK cytotox inconclusive, FLuc inh-1 7.1µM | FLuc SDR -ATP inactive | FLuc SDR ATP 2.5µM | FLuc inh-2 1.8µM
Oc1cc(-c2nc3ccccc3s2)cc2c1OCCN(Cc1cccn1-c1ccccn1)C2	none (no result: hNpr1 antagonist, HEK cytotox, FLuc inh-1, 3T3 cytotox) | FLuc SDR -ATP inactive | FLuc SDR ATP inactive | FLuc inh-2 inactive
CS(=O)(=O)N1CCC(OC2CCN(C(=O)Nc3ccc(F)cc3F)CC2)CC1	none
CC(C)CN(Cc1cccnc1)C1CN(C(=O)NCc2ccccc2)C1	none
O=C(O)COCC(=O)N[C@H]1CO[C@H]2[C@@H]1OC[C@@H]2n1nnnc1Oc1ccc(-n2cncn2)cc1	none
Cc1csc(NC(=O)[C@@H]2CCC[C@@H](NCc3cccnc3)CN(C)C(=O)C2)n1	none
O=C(Cc1ccccn1)NC1CCN(c2nccc(Nc3ccccc3F)n2)CC1	3T3 cytotox inconclusive (no result: hNpr1 antagonist, FLuc inh-1)
CCOc1ccc(C(=O)Nc2cc(-c3nc4cc(OC)ccc4o3)ccc2C)cc1[N+](=O)[O-]	none (no result: hNpr1 antagonist, HEK cytotox, FLuc inh-1, 3T3 cytotox) | FLuc SDR -ATP inactive | FLuc SDR ATP inactive | FLuc inh-2 inconclusive
COCCN1CC(C(=O)N(C)Cc2cnn(-c3ccccc3C)c2)CCC1=O (centres undefined)	none
Cc1ccc(NCc2nc3ccccc3n2CCOc2ccccc2)cc1	none (no result: hNpr1 antagonist, HEK cytotox, FLuc inh-1, 3T3 cytotox) | FLuc SDR -ATP inactive | FLuc SDR ATP inactive | FLuc inh-2 inconclusive
COc1cccc(NC(=O)CCc2nc(-c3ccc(C(C)(C)C)cc3)no2)c1	none (no result: hNpr1 antagonist, HEK cytotox, FLuc inh-1, 3T3 cytotox) | FLuc SDR -ATP inactive | FLuc SDR ATP inactive | FLuc inh-2 7µM
COc1ccc(NC(=O)C2(C)CCCc3cnc(NCc4ccccc4)nc32)cn1 (centres undefined)	HEK cytotox inconclusive, 3T3 cytotox inconclusive
COc1ccc(C(=O)NC2CCCN(c3cc(-c4ccc(Cl)cc4)[nH]n3)C2)cc1OC (centres undefined)	HEK cytotox 35µM, FLuc inh-1 4µM, 3T3 cytotox inconclusive | FLuc SDR -ATP inactive | FLuc SDR ATP inactive | FLuc inh-2 6.2µM
Clc1cccc(N2CCN(C3CCCN(CCCc4ccccc4)C3)CC2)c1 (centres undefined)	HEK cytotox inconclusive, 3T3 cytotox inconclusive
CC(C)(O)CCc1ccc(C(=O)NCCSc2ccccn2)cc1	HEK cytotox inconclusive, FLuc inh-1 2.8µM | FLuc SDR -ATP inactive | FLuc SDR ATP inactive | FLuc inh-2 inconclusive
O=C(Nc1cccc(F)c1)Nc1ccc2n(c1=O)C[C@H]1C[C@@H]2CN(C(=O)c2ccc(F)cc2)C1	HEK cytotox 40µM, FLuc inh-1 10µM, 3T3 cytotox inconclusive | FLuc SDR -ATP inactive | FLuc SDR ATP inactive | FLuc inh-2 inconclusive
